From PubChem BioAssay AID2330 (Broad Institute, 2010)
About 2,800 (7.6%) of roughly 37,000 compounds were called active. Roughly 1% stayed inconclusive and do not appear here. The entries come from a sample that favours actives as a whole. Unmarked numbers belong to inactive results. Cut-off read from the data, not from the text of the source: active = inhibition above about 80%; inconclusive = no clear call, values can overlap the other calls; inactive = below that.

assay: NOMO-1 AML cell viability reduction, primary screen, STK33 inhibitor project, CellTiter-Glo luminescence (AID 2330); conditions: NOMO-1 AML viability, 72 h, active compounds read high, concentration not given here

Row | SMILES | inhibition
1 | CC1(C)CC[C@]2(C(=O)O)CC[C@]3(C)C(=CCC4[C@@]5(C)CC[C@H](OC6O[C@H](CO)[C@@H](O)[C@H](O[C@@H]7O[C@H](CO)[C@@H](O)[C@H](O)[C@H]7O)[C@H]6O)C(C)(C)C5CC[C@]43C)[C@@H]2C1 (some centres not stated) | 119% (active)
2 | C[C@@H]1CCCCO[C@@H](CN(C)C)[C@@H](C)CN([C@H](C)CO)C(=O)c2cc(NC(=O)c3ccncc3)ccc2O1 | 17.5%
3 | C=CC1(C)C=C2CCC3C(C)(C)C(O[C@@H]4O[C@@H](CO)[C@H](O)[C@H]4O)CCC3(C)C2CC1O[C@@H]1O[C@H](C)[C@@H](OC)[C@H](O)[C@H]1O (some centres not stated) | 14%
4 | O=C(CSc1nnc(-c2ccncc2)n1-c1ccc(Cl)cc1)Nc1ccc(C(=O)O)cc1 | -34.2%
5 | CS(=O)(=O)N(CC(=O)Nc1ccc(F)c(F)c1)c1ccccc1F | -8.09%
6 | Cc1noc(C)c1NC(=O)Nc1ccc2c(c1)C(=O)N([C@@H](C)CO)C[C@@H](C)[C@@H](CN(C)CC1CCCCC1)O2 | -6.14%
7 | Cc1ccc(S(=O)(=O)Nc2ccc3c(c2)C(=O)N([C@@H](C)CO)C[C@@H](C)[C@@H](CN(C)Cc2ccncc2)O3)cc1 | 22.8%
8 | Cc1ccc(S(=O)(=O)N(C)C[C@@H]2Oc3c(NS(=O)(=O)c4ccc(F)cc4)cccc3C(=O)N([C@@H](C)CO)C[C@H]2C)cc1 | -7.97%
9 | COc1ccc(NC(=O)Nc2ccc3c(c2)C(=O)N([C@@H](C)CO)C[C@H](C)[C@@H](CN(C)Cc2ccc4c(c2)OCO4)O3)cc1 | 25%
10 | C[C@@H]1CN([C@H](C)CO)C(=O)Cc2cc(NC(=O)Nc3ccc4c(c3)OCO4)ccc2O[C@H]1CN(C)Cc1ccc(C(F)(F)F)cc1 | 77%
11 | CCC(Oc1cccc(NC(=O)c2ccccc2[N+](=O)[O-])c1)C(=O)c1ccccc1 (configuration not stated) | 2.87%
12 | CC1OC(OC2C(OC3C(O[C@H]4CC[C@@]5(C)C(CC[C@]6(C)C5CC=C5[C@@H]7CC(C)(C)C[C@@H](O)[C@]7(C)CC[C@]56C)C4(C)C)OC(C(=O)O)C(O)C3O)OC(CO)C(O)C2O)C(O)C(O)C1O (some centres not stated) | 25.4%
13 | Cc1cccc(NC(=O)CSc2nnc(-c3ccccc3)n2C2CCCCC2)c1C | 22.3%
14 | C[C@H](CO)N1C[C@H](C)[C@H](CN(C)C(=O)Nc2ccc(C(F)(F)F)cc2)Oc2ccc(NS(C)(=O)=O)cc2CC1=O | -2.28%
15 | Cc1ccc(S(=O)(=O)Nc2ccc3c(c2)C(=O)N([C@H](C)CO)C[C@H](C)[C@H](CN(C)Cc2ccccc2)OCCCC[C@@H](C)O3)cc1 | 45.3%
16 | C/C=C(/C)C(=O)O[C@H]1CC(C)(C)C[C@H]2C3=CCC4[C@@]5(C)CC[C@H](O[C@@H]6O[C@H](C(=O)O)[C@@H](O[C@@H]7O[C@H](CO)[C@H](O)[C@H](O)[C@H]7O[C@@H]7O[C@H](CO)[C@@H](O)[C@H](O)[C@H]7O)[C@H](O)[C@H]6O[C@@H]6O[C@@H](C)[C@H](O)[C@@H](O)[C@H]6O)C(C)(C)C5CC[C@@]4(C)[C@]3(C)[C@@H](O)[C@@H](O)[C@@]12CO (some centres not stated) | 119% (active)
17 | CC(C)CC(C(=O)Nc1cccc([N+](=O)[O-])c1)N1C(=O)c2ccccc2C1=O (configuration not stated) | 26.9%
18 | COC(=O)c1ccc(C(=O)OC)c(NC(=O)COc2ccc(C)cc2)c1 | 13.3%
19 | Cc1ccc(S(=O)(=O)Nc2cccc3c2O[C@@H](CN(C)S(=O)(=O)c2ccc(C)cc2)[C@H](C)CN([C@@H](C)CO)C3=O)cc1 | 4.36%
20 | C[C@H](CO)N1C[C@H](C)[C@H](CN(C)C(=O)Nc2ccc(C(F)(F)F)cc2)Oc2ccc(NC(=O)Nc3ccccc3)cc2C1=O | 85.9% (active)
21 | COC(=O)c1ccc(NC(=O)CSc2nc(-c3ccccc3)c(-c3ccccc3)[nH]2)cc1 | 102% (active)

Row | SMILES | inhibition
22 | C[C@@H]1CN([C@@H](C)CO)C(=O)c2cc(NC(=O)c3ccncc3)ccc2O[C@@H]1CN(C)Cc1ccncc1 | -12.5%
23 | CCn1c(SCC(=O)O)nnc1-c1ccc(OC)cc1 | -32.5%
24 | CC(=O)N[C@@H](C(=O)O[C@H]1CCC(C)(C)[C@@H]2CCC3=C(COC3=O)[C@@]12C)C(C)C | 25.2%
25 | Cc1ccc(NC(N)=O)cc1 | 0.872%
26 | CCn1c2ccccc2c2nnc(SCC(=O)O)nc21 | 11.8%
27 | C[C@@H]1CN([C@H](C)CO)C(=O)c2cc(NC(=O)Nc3ccccc3)ccc2O[C@@H]1CN(C)Cc1ccc(Cl)c(Cl)c1 | 88.9% (active)
28 | CN(C)c1nc(SCCO)nc(N(C)C)n1 | 33.8%
29 | C[C@@H]1CN([C@@H](C)CO)C(=O)Cc2cc(NC(=O)Nc3ccc4c(c3)OCO4)ccc2O[C@@H]1CN(C)CC1CCCCC1 | 88.2% (active)
30 | Cc1sc2ncnc(SCC(=O)Nc3ccccc3)c2c1-c1ccccc1 | 26.6%
31 | C[C@@H]1CN([C@H](C)CO)C(=O)Cc2cc(NC(=O)Nc3ccc(C(F)(F)F)cc3)ccc2O[C@@H]1CN(C)S(=O)(=O)c1ccccc1 | 31.7%
32 | COc1ccc(CN(C)C[C@H]2Oc3c(NC(=O)NC4CCCCC4)cccc3C(=O)N([C@@H](C)CO)C[C@@H]2C)cc1 | 48.8%
33 | O=[N+]([O-])c1ccc(NCCNCc2cccnc2)cc1 | -20%
34 | COc1ccc(CCCOC(Cn2ccnc2)c2ccc(OC)cc2)cc1 (configuration not stated) | 114% (active)
35 | C[C@@H]1CN([C@H](C)CO)C(=O)c2cccc(NC(=O)c3cnccn3)c2O[C@@H]1CN(C)Cc1ccncc1 | 13.1%
36 | Cc1ccccc1OCC(=O)Nc1cc(-c2nc3ccccc3s2)c(Cl)cc1Cl | 6.92%
37 | O=C(c1cc2ccccc2oc1=O)N(Cc1ccc(F)cc1)Cc1ccco1 | -0.0617%
38 | C[C@H](CO)N1C[C@H](C)[C@@H](CN(C)Cc2ccc(Cl)c(Cl)c2)Oc2c(NC(=O)Nc3ccccc3)cccc2C1=O | 59.3%
39 | C[C@@H]1CN([C@H](C)CO)C(=O)c2cccc(NS(=O)(=O)c3cn(C)cn3)c2O[C@@H]1CN(C)Cc1ccc(C(F)(F)F)cc1 | -20.1%
40 | C[C@H](CO)N1C[C@H](C)[C@H](CN(C)Cc2ccc(C(F)(F)F)cc2)Oc2ccc(NS(C)(=O)=O)cc2C1=O | 3.14%
41 | COc1ccc(CN(C)C[C@@H]2Oc3ccc(NC(=O)Nc4cccc5ccccc45)cc3C(=O)N([C@H](C)CO)C[C@H]2C)cc1 | -6.53%
42 | COc1ccc(S(=O)(=O)Nc2ccc3c(c2)C(=O)N([C@H](C)CO)C[C@H](C)[C@@H](CN(C)Cc2ccc(-c4ccccc4)cc2)O3)cc1 | 39.1%

Row | SMILES | inhibition
43 | Nc1nnc(SCCN2C(=O)c3ccccc3S2(=O)=O)s1 | 32.8%
44 | Cc1noc(C)c1NC(=O)Nc1cccc2c1O[C@@H](CN(C)Cc1ccc3c(c1)OCO3)[C@@H](C)CN([C@@H](C)CO)C2=O | 13.5%
45 | CCn1c(=O)cc(O)c2ccccc21 | 27.9%
46 | Cc1ccc2c(c1)CCCN2S(=O)(=O)c1cc(OCC(N)=O)c(C)cc1Cl | 93.4% (active)
47 | C[C@H]1O[C@@H](O[C@H]2[C@@H](O)C[C@H](O[C@H]3[C@@H](O)C[C@H](O[C@H]4CC[C@]5(C)C6C[C@@H](O)[C@]7(C)[C@@H](C8=CC(=O)OC8)CC[C@]7(O)C6CC[C@@H]5C4)O[C@@H]3C)O[C@@H]2C)C[C@H](O)[C@@H]1O (some centres not stated) | 112% (active)
48 | C=C1CCC(C)C(C)(CCC2=CC(OC)OC2=O)C/C=C\C=C\1C(=O)O (configuration not stated) | 9.74%
49 | COc1cc(C2OC(c3ccc(O)c(OC)c3)C(C)(O)C2C)ccc1O (configuration not stated) | 119% (active)
50 | COc1ccc(CN(C)C[C@H]2Oc3c(NC(=O)C4CCCCC4)cccc3C(=O)N([C@@H](C)CO)C[C@H]2C)cc1 | 2.14%
51 | C[C@H]1CN([C@@H](C)CO)C(=O)c2cc(NC(=O)Cc3cn(C)c4ccccc34)ccc2O[C@H]1CN(C)Cc1ccc(Cl)c(Cl)c1 | 84% (active)
52 | Oc1cc(O)c2c(c1)OC(c1ccc(O)c(O)c1)C(O)C2 (configuration not stated) | 6.96%
53 | C=CC(C)(O)CCC1(C)C2=C(C(OC(C)=O)C(OC(C)=O)C1C)C(C)(C)CCC2 (configuration not stated) | 115% (active)
54 | Cc1ccc(Cl)cc1NC(=O)CN(c1cccc(Cl)c1C)S(C)(=O)=O | 47.6%
55 | O=C(O)c1c(Br)c(Br)c(Br)c(Br)c1-c1c2ccc(=O)cc-2oc2cc(O)ccc12 | 21.5%
56 | CC1(C)CC[C@@]2(C(=O)O)C(C1)C1=CCC3[C@@]4(C)CC[C@H](O)C(C)(C)C4CC[C@@]3(C)[C@]1(C)C[C@H]2O (some centres not stated) | 108% (active)
57 | COC(=O)c1c(NC(=O)COc2ccc(C(C)C)c(C)c2)sc2c1CCC2 | -13.1%
58 | CC(C)=CC1C(C(=O)O)C1(C)C (configuration not stated) | -10.7%
59 | C[C@H](CO)N1C[C@H](C)[C@H](CN(C)S(C)(=O)=O)Oc2ccc(NC(=O)Nc3ccc(F)cc3)cc2C1=O | 14.7%
60 | O=C(Nc1ccc(Cl)cc1C(=O)NCc1ccco1)c1ccco1 | 31.2%
61 | COc1ccc(CN(C)C[C@H]2Oc3ccc(NC(=O)Cc4ccccc4)cc3CC(=O)N([C@@H](C)CO)C[C@@H]2C)cc1 | 22.8%
62 | CC(=O)c1cccc(NC(=O)C(C)N(c2ccc(C)cc2)S(C)(=O)=O)c1 (configuration not stated) | 14.6%
